The record followed here is PubChem BioAssay (Tox21).

Results filed as inconclusive are left out. A number with no mark means an inactive call. Unless noted, calls come from the whole dose curve.
% is set by controls: 0 for no effect and ±100 for the full control effect.

Chain of Peroxisome proliferator-activated receptor delta (Homo sapiens) (Q03181 whole entry, looked up): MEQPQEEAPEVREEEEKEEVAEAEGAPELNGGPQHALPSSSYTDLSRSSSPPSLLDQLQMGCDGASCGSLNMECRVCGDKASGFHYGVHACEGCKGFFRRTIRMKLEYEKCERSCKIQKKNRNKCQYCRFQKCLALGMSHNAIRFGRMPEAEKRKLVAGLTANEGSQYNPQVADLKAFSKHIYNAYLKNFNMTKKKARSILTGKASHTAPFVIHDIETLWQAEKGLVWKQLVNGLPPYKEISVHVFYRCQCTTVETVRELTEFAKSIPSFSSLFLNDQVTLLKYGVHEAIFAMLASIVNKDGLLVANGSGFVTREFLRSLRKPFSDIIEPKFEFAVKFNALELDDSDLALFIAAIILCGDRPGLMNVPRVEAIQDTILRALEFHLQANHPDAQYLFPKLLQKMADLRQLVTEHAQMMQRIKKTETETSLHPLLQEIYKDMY

Test system in one assay: not listed separately
The assay can be described thus: qHTS assay to identify small molecule agonists of the peroxisome proliferator-activated receptor delta (PPARd) signaling pathway - cell viability counter screen (AID 743211; active = well fitted cell-killing curve with a large enough effect in the repeat runs; note: nearly all actives have a fitted effect of over 55% in size). Conditions: PPARd-bla HEK293H viability, CellTiter-Glo luminescence, 17 h; series mostly up to 62.6 µM; activity change, negative = cytotoxicity: at the top concentration. The gist of the method:
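HEK293H PPARd-bla, 3000 cells/well; 5 h preincubation 37C/5% CO2; cpd in DMSO, 17 h 37C; B/G FRET substrate 2 h RT; CellTiter-Glo 30 min RT, luminescence.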
As for `N#Cc1ccc(N(CC(N)=O)CC(F)(F)F)cc1C(F)(F)F`, the “activity change, negative = cytotoxicity” value is -17.4%.
`COc1cnc(OC)n2nc(NS(=O)(=O)c3c(OCC(F)F)cccc3C(F)(F)F)nc12`: the “activity change, negative = cytotoxicity” value was -1.52%.
The same measure, in the same setting: the result for `CCN(CC)Cc1nccn1-c1ccc([N+](=O)[O-])cc1C(=O)c1ccccc1Cl` reads -12.7%; that for `O=C(N[C@@H]1N=C(c2ccccc2F)c2cccc3c2N(CC3)C1=O)c1cc2ccccc2[nH]1`, -15%.
For the compound `[C-]1=CC=CC1.[Cl][Zr+2][Cl].c1cc[cH-]c1`, the “activity change, negative = cytotoxicity” value was 4.71% [at 81.1 µM].
On the same count and under the same terms, to `Nc1ccc(Cl)cc1C(=O)c1ccccc1F` belongs -21.1%.
On to `C1=CCC=C1`, for which the “activity change, negative = cytotoxicity” value was 1.57%.
Still for that read-out and setting: to `O=S(=O)(O)F` belongs 0.792% [at 81.1 µM]; to `O=[N+]([O-])c1ccc(Cl)c(Cl)c1Cl`, 4.17%.
Same read-out and setting: to `CSC(C)(C)/C=N/O` belongs 2.77%.
Same read-out and setting: the result for `CCN(CC)CCc1c[nH]c2ccccc12` reads -12.7% [at 81.1 µM].
As to `CC(Cl)CCl` (stereo not given), the “activity change, negative = cytotoxicity” value was 0.964%.
Still for that read-out and setting: the result for `Cc1ccc(C)c2ccccc12` reads -1.8%; that for `[O-][Cl+3]([O-])([O-])O`, -1.23% [at 81.1 µM]; that for `COC(=O)c1ccccc1S(=O)(=O)NC(=O)Nc1nc(C)nc(OC)n1`, -0.909%.
`CC1CN1` (stereo not given): the “activity change, negative = cytotoxicity” value is -0.186%.
Regarding `c1cc[n+]2c(c1)-c1cccc[n+]1CC2`, the “activity change, negative = cytotoxicity” value was 3.53%.
In the case of `ClSC(Cl)(Cl)Cl`, the “activity change, negative = cytotoxicity” value was 11.7%.
The same measure, in the same setting: the result for `CCN(CC)CCN1C(=O)CN=C(c2ccccc2F)c2cc(Cl)ccc21` reads 0.545%; that for `ClCBr`, 2.23% [at 81.1 µM]; that for `CC#C[C@]1(O)CC[C@H]2[C@@H]3C[C@H](C)C4=CC(=O)CC[C@]4(C)[C@H]3CC[C@@]21C`, -19.5%.
On the same count and under the same terms, the result for `CC(C)Br` reads 0.354%; that for `O=[N+]([O-])c1ccccc1-c1ccccc1`, 2.16%; that for `O=c1c2ccccc2c(=O)c2c1cc(Cl)c1[nH]c3c([nH]c12)c(Cl)cc1c(=O)c2ccccc2c(=O)c13`, 0.0048%.
Turning to `CCC1(CC)C(=O)N=C(O)NC1=O`, the “activity change, negative = cytotoxicity” value was 2.11%.
On the same count and under the same terms, the result for `CC(C)NCC(O)c1ccccc1Cl` (stereo not given) reads -3.56%; that for `NC1CCC(CC2CCC(N)CC2)CC1` (stereo not given), -20.8%.
Consider `C=Cc1cccc(CCl)c1`, for which the “activity change, negative = cytotoxicity” value was 10.7% [at 81.1 µM].

Another assay concerns the target Peroxisome proliferator-activated receptor delta (Homo sapiens) (UniProt Q03181). Put plainly: qHTS assay to identify small molecule agonists of the peroxisome proliferator-activated receptor delta (PPARd) signaling pathway (AID 743212).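 Note: HEK293H cells with PPARd UAS beta-lactamase reporter GeneBLAzer system.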 To be noted: HEK293H PPARd-UAS-bla, beta-lactamase FRET ratio, 17 h; series mostly up to 62.6 µM; activation: at the top concentration. The gist of the method:
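HEK293H PPARd-bla cells; 5 h preincubation 37 C/5% CO2; compound (DMSO) 37 C; LiveBLAzer B/G FRET substrate 2 h RT; fluorescence intensity.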
A general note: Quantitative high-throughput screening tests each substance at several concentrations.
Consider `N#Cc1ccc(N(CC(N)=O)CC(F)(F)F)cc1C(F)(F)F`, for which the “activation” value was -1.57%.
For the compound `c1ccc(Nc2ccc(Nc3ccccc3)cc2)cc1`, the “activation” value is -2.5%.
The same measure, in the same setting: the result for `COc1cnc(OC)n2nc(NS(=O)(=O)c3c(OCC(F)F)cccc3C(F)(F)F)nc12` reads -1.05%.
Turning to `CCN(CC)Cc1nccn1-c1ccc([N+](=O)[O-])cc1C(=O)c1ccccc1Cl`, the “activation” value is -0.0454%.
Still for that read-out and setting: to `O=C(N[C@@H]1N=C(c2ccccc2F)c2cccc3c2N(CC3)C1=O)c1cc2ccccc2[nH]1` belongs 11%; to `Nc1ccc(Cl)cc1C(=O)c1ccccc1F`, 4.36%.
The same measure, in the same setting: the result for `CCOP(=O)(Sc1ccccc1)Sc1ccccc1` reads -2.95%; that for `O=S(=O)(O)F`, -1.49% [at 81.1 µM]; that for `O=[N+]([O-])c1ccc(Cl)c(Cl)c1Cl`, -0.955%.
In the case of `CSC(C)(C)/C=N/O`, the “activation” value is 0.823%.
As to `CCNS(=O)(=O)C(F)(F)C(F)(F)C(F)(F)C(F)(F)C(F)(F)C(F)(F)C(F)(F)C(F)(F)F`, the “activation” value is 0.717%.
Same read-out and setting: the result for `CCN(CC)CCc1c[nH]c2ccccc12` reads -0.505% [at 81.1 µM]; that for `CNC(=O)O/N=C(\C)C(C)S(C)(=O)=O` (stereo not given), 9.77% [at 765 µM]; that for `CC(Cl)CCl` (stereo not given), -0.0368%.
Consider `Cc1ccc(C)c2ccccc12`, for which the “activation” value was -0.582%.
As for `[O-][Cl+3]([O-])([O-])O`, the “activation” value was 4.57% [at 81.1 µM].
Same read-out and setting: the result for `COC(=O)c1ccccc1S(=O)(=O)NC(=O)Nc1nc(C)nc(OC)n1` reads -1.56%; that for `CC1CN1` (stereo not given), -0.0174%; that for `c1cc[n+]2c(c1)-c1cccc[n+]1CC2`, -2.16%.
The same measure, in the same setting: the result for `ClSC(Cl)(Cl)Cl` reads -0.514%; that for `O=C(Nc1ccc(F)cc1F)c1cccnc1Oc1cccc(C(F)(F)F)c1`, -1.52% [at 81.1 µM].
Same read-out and setting: to `CCC(C)c1cccc(C(C)CC)c1O` (stereo not given) belongs 0.327%.
`CCN(CC)CCN1C(=O)CN=C(c2ccccc2F)c2cc(Cl)ccc21`: the “activation” value is -0.351%.
On to `ClCBr`, for which the “activation” value was 0.673% [at 81.1 µM].
In the case of `COc1ccc2[nH]cc(CCN(C(C)C)C(C)C)c2c1`, the “activation” value is 1.54% [at 81.1 µM].
As for `O=c1c2ccccc2c(=O)c2c1cc(Cl)c1[nH]c3c([nH]c12)c(Cl)cc1c(=O)c2ccccc2c(=O)c13`, the “activation” value was 0.211%.
Same read-out and setting: to `CC(C)C(Br)C(=O)NC(N)=O` (stereo not given) belongs -0.125%.
`CC[C@]1(O)CC[C@H]2[C@@H]3CCC4=CCCC[C@@H]4[C@H]3CC[C@@]21C`: the “activation” value is -4.12%.
As to `CCC1(CC)C(=O)N=C(O)NC1=O`, the “activation” value is 0.472%.
Same read-out and setting: the result for `CC(C)NCC(O)c1ccccc1Cl` (stereo not given) reads 4.66%; that for `CC(C)N(C(=O)SC/C(Cl)=C/Cl)C(C)C`, -1.66% [at 81.1 µM]; that for `NC1CCC(CC2CCC(N)CC2)CC1` (stereo not given), -3.36%.
